This is an account of results in publication PMC5540273 (PLoS ONE, 2017).

Among the test systems are LTK; LYN; MAK; MAP3K15; MAP3K1; MAP3K2; MAP3K3; MAP3K4; MAP4K2; MAP4K3; MAP4K4; MAP4K5; MAPKAPK2; MAPKAPK5; MARK1; MARK2; MARK3; MARK4; MAST1.
Conditions in all cases: concentration: 1 μM, replicates: in singlicate; n = 1
In another assay the test system is T1, LZK.
T1 construct: gene MAP3K13
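Further: KINOMEscan kinase panel screen.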

In the case of `COc1cc2ncn(-c3cc(OCc4sccc4Cl)c(C(N)=O)s3)c2cc1OC` [GSK448459], the “%Inh” value in the assay on LTK is 0%; with LYN, 0%; in the assay on LZK, 0%; in the assay on MAK it was 7%; in the assay on MAP3K15 it was 0%; with MAP3K1 it was 88%. Further, the “%Inh” value is 10% in the assay on MAP3K2; 0% in the assay with MAP3K3; 0% with MAP3K4; 20% with MAP4K2; 50% with MAP4K3; 0% in the assay with MAP4K4. Besides, the “%Inh” value in the assay with MAP4K5 is 99.1%; in the assay on MAPKAPK2, 0%; in the assay on MAPKAPK5 it was 0%; in the assay on MARK1, 0%; in the assay with MARK2 it was 0%; in the assay with MARK3, 0%. The “%Inh” value with MARK4 and with MAST1 was 0% throughout.
Turning to `Cn1cc(-c2ccc3c(c2)CCN3C(=O)Cc2ccccc2Cl)c2c(N)ncnc21` [GSK2608885], the “%Inh” value with LTK stood at 55%; with LYN, 99.2%; in the assay on LZK, 0%; in the assay with MAK, 16%; in the assay on MAP3K15, 0%; in the assay on MAP3K1, 7%. For the same compound, the “%Inh” value in the assay on MAP3K2 is given as 91.1%; in the assay on MAP3K3, 82%; with MAP3K4 it was 86%; in the assay on MAP4K2, 10%; in the assay on MAP4K3 it was 70%; in the assay with MAP4K4, 58%. The “%Inh” value in the assay on MAP4K5 was determined as 96.3%; in the assay with MAPKAPK2, 0%; in the assay on MAPKAPK5, 3%; in the assay on MARK1 it was 16%; with MARK2, 0%; in the assay on MARK3, 46%. The “%Inh” value was 19% in the assay with MARK4 and 0% with MAST1.
With `O=c1cc(N2CCOCC2)nc2n(Cc3cccc(F)c3)ccn12` [GSK2297430], the “%Inh” value with LTK was found to be 68%; in the assay with LYN it was 0%; in the assay on LZK, 0%; in the assay with MAK it was 21%; in the assay on MAP3K15, 0%; with MAP3K1 it was 17%. For the same compound, the “%Inh” value in the assay on MAP3K2 is 0%; in the assay on MAP3K3, 0%; in the assay with MAP3K4, 10%; in the assay on MAP4K2, 0%; with MAP4K3 it was 11%; with MAP4K4, 9%. Further, the “%Inh” value in the assay with MAP4K5 was 4%; in the assay on MAPKAPK2, 12%; in the assay on MAPKAPK5, 0%; in the assay on MARK1 it was 0%; with MARK2 it was 0%; with MARK3 it was 0%. The “%Inh” value with MARK4 is recorded as 10%; in the assay with MAST1 it was 0%.
As to `Fc1ccc(-c2ncn(CCCN3CCOCC3)c2-c2ccccn2)cc1` [SB-211742], the “%Inh” value with LTK is given as 11%; in the assay on LYN, 0%; with LZK it was 0%; in the assay with MAK, 0%; in the assay with MAP3K15 it was 0%; in the assay with MAP3K1, 0%. In addition, the “%Inh” value in the assay on MAP3K2 was 0%; with MAP3K3 it was 0%; with MAP3K4, 18%; in the assay on MAP4K2 it was 0%; in the assay with MAP4K3 it was 0%; in the assay with MAP4K4 it was 2%. In addition, the “%Inh” value in the assay with MAP4K5 is given as 0%; in the assay on MAPKAPK2, 0%; with MAPKAPK5, 0%; with MARK1, 0%; with MARK2, 0%; in the assay on MARK3 it was 30%. Also, the “%Inh” value was 24% with MARK4 and 18% in the assay with MAST1.
As to `COc1cc2c(cc1OCCN1CCN(C)CC1)ncc1c3ccc(C#N)cc3[nH]c21`, the “%Inh” value in the assay on LTK was 0%; in the assay on LYN it was 19%; with LZK, 11%; with MAK, 21%; in the assay with MAP3K15, 61%; with MAP3K1, 0%. Also, the “%Inh” value was found to be 0% with MAP3K2; 0% in the assay with MAP3K3; 0% with MAP3K4; 54% in the assay on MAP4K2; 12% in the assay with MAP4K3; 59% in the assay on MAP4K4. In addition, the “%Inh” value in the assay with MAP4K5 worked out at 22%; in the assay with MAPKAPK2 it was 0%; with MAPKAPK5, 0%; with MARK1, 7%; with MARK2 it was 29%; with MARK3 it was 0%. Further, the “%Inh” value with MARK4 is listed as 0%; in the assay with MAST1, 97.2%.
With `Cc1ccc(NC(=O)c2ccnc(N3CCN(C)CC3)c2)cc1-c1ccc(C(=O)NCC2CC2)cc1` [GW775604], the “%Inh” value in the assay on LTK, with LYN, in the assay on LZK, in the assay with MAK, in the assay with MAP3K15 and with MAP3K1 was 0% throughout. Further, the “%Inh” value in the assay with MAP3K2 is 0%; with MAP3K3, 0%; in the assay on MAP3K4, 0%; in the assay on MAP4K2, 0%; with MAP4K3, 9%; with MAP4K4, 0%. For the same compound, the “%Inh” value in the assay on MAP4K5 was 0%; with MAPKAPK2 it was 0%; with MAPKAPK5 it was 0%; in the assay with MARK1, 12%; with MARK2, 0%; with MARK3 it was 10%. The results for the “%Inh” value in the assay with MARK4 and in the assay with MAST1 were 41% and 0%, respectively.
For the compound `COCCNC(=O)c1ccc(-c2cc(C(=O)NC3CC3)cc(F)c2C)cc1` [GW868318], the “%Inh” value in the assay on LTK was found to be 15%; in the assay with LYN it was 14%; in the assay with LZK, 5%; with MAK, 36%; in the assay on MAP3K15, 24%; in the assay on MAP3K1, 35%. The “%Inh” value is reported as 33% in the assay with MAP3K2; 28% with MAP3K3; 30% in the assay on MAP3K4; 20% in the assay with MAP4K2; 14% in the assay on MAP4K3; 3% in the assay with MAP4K4. Also, the “%Inh” value in the assay with MAP4K5 is reported as 6%; in the assay on MAPKAPK2, 8%; with MAPKAPK5, 5%; with MARK1, 27%; with MARK2 it was 0%; in the assay with MARK3, 25%. The “%Inh” value worked out at 9% in the assay with MARK4 and 68% with MAST1.
As to `Cc1nnc(-c2ccc3ncc(-c4ccc(S(C)=O)cc4)n3c2)o1` (centres unmarked), the “%Inh” value in the assay on LTK was 0%; with LYN, 18%; in the assay with LZK, 11%; with MAK, 0%; in the assay on MAP3K15, 19%; with MAP3K1 it was 4%. For the same compound, the “%Inh” value is on record as 8% in the assay on MAP3K2; 5% in the assay with MAP3K3; 0% in the assay with MAP3K4; 0% with MAP4K2; 0% with MAP4K3; 0% in the assay with MAP4K4. For the same compound, the “%Inh” value stood at 0% in the assay on MAP4K5; 22% in the assay with MAPKAPK2; 5% with MAPKAPK5; 0% in the assay with MARK1; 20% with MARK2; 0% in the assay with MARK3. The “%Inh” value turned out to be 0% with MARK4 and 34% in the assay with MAST1.
Consider `CN(C1=C(c2ccccc2)C(=O)NC1=O)c1ccccc1` [SB-334860], for which the “%Inh” value stood at 6% with LTK; 0% in the assay with LYN; 0% with LZK; 20% with MAK; 0% in the assay on MAP3K15; 9% in the assay on MAP3K1. In addition, the “%Inh” value in the assay with MAP3K2 is 2%; in the assay on MAP3K3, 0%; in the assay on MAP3K4, 10%; with MAP4K2, 0%; with MAP4K3 it was 8%; in the assay with MAP4K4 it was 16%. Moreover, the “%Inh” value in the assay on MAP4K5 is recorded as 9%; with MAPKAPK2, 8%; in the assay with MAPKAPK5, 0%; in the assay on MARK1, 0%; with MARK2, 3%; in the assay on MARK3, 0%. In addition, the “%Inh” value in the assay with MARK4 and in the assay on MAST1 was 0% in each case.
For the compound `Cc1cccc(-c2nc(Nc3ccc4ncsc4c3)c3ccccc3n2)n1` [GW867588], the “%Inh” value was 7% with LTK; 0% in the assay on LYN; 7% in the assay with LZK; 0% in the assay on MAK; 0% in the assay with MAP3K15; 0% in the assay with MAP3K1. Further, the “%Inh” value in the assay with MAP3K2 is given as 8%; with MAP3K3, 6%; in the assay on MAP3K4, 0%; in the assay with MAP4K2, 0%; in the assay on MAP4K3 it was 9%; in the assay with MAP4K4, 3%. In addition, the “%Inh” value was 4% in the assay with MAP4K5; 0% in the assay with MAPKAPK2; 0% in the assay on MAPKAPK5; 6% in the assay with MARK1; 0% in the assay with MARK2; 0% in the assay with MARK3. In addition, the entries for the “%Inh” value in the assay with MARK4 and in the assay with MAST1 were 9% and 21%, respectively.
